From PubChem BioAssay AID623992 (NMMLSC, 2012)
Measured potencies and affinities stand elsewhere. Unmarked numbers belong to inactive results. Active and inactive are the calls of the source.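 How the source made its calls: active means compounds whose fitted half-maximal effective concentration for blocking dye efflux is below 100 µM; inactive means the rest.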

What follows are compounds tested against Benomyl/methotrexate resistance protein (Candida albicans) (UniProt P28873) (assay: Candida albicans Mdr1 pump blockade titration – singleplex, Cherry Pick2 set, dose response (AID 623992)). Conditions: S. cerevisiae AD/CaMDR1, Nile Red efflux, flow cytometry; series mostly up to 100 µM; efflux inhibition response: at the top concentration.
Sequence of Benomyl/methotrexate resistance protein (Candida albicans) (P28873 whole entry, looked up): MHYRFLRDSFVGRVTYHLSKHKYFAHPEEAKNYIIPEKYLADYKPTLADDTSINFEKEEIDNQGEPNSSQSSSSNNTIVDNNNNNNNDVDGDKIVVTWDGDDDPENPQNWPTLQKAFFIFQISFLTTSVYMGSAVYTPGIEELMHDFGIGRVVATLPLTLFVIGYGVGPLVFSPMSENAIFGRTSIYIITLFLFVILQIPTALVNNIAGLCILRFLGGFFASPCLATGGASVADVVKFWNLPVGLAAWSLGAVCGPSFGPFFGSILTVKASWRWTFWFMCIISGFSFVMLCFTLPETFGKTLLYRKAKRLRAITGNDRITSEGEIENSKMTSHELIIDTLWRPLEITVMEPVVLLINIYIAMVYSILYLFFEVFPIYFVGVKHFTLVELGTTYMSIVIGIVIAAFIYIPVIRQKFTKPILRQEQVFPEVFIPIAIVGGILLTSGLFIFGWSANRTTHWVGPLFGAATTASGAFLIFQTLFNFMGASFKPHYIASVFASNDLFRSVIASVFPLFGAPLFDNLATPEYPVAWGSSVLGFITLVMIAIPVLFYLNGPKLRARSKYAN

SMILES | efflux inhibition response [%] | outcome
NS(=O)(=O)c1ccc(N2N=C(c3ccc(Br)cc3)CC2c2ccc(F)cc2)cc1 (stereo unspecified) | -1.21 | 
NC1=NC[C@@H](Cc2ccc(O)cc2)N1CCCCC1CCCCC1 | -0.9 | 
NS(=O)(=O)c1ccc(N2N=C(c3ccccc3)CC2c2ccc(Br)cc2)cc1 (stereo unspecified) | -2.11 | 
CCO[C@@H]1OC(C(=O)Nc2ccccc2)=C[C@H](c2ccccc2)[C@H]1CCCO | -1.21 | 
COc1ccc(CNC(=O)C(C#N)c2nc3ccccc3nc2N2CCCC2)cc1 (stereo unspecified) | -1.31 | 
COc1ccc([C@H]2CC(=O)C=C(c3ccnc4ccc(Cl)cc34)C2)cc1 | 126 | 
COc1ccc(S(=O)(=O)N(C)C[C@H]2Oc3c(NC(=O)NC4CCCCC4)cccc3C(=O)N([C@H](C)CO)C[C@@H]2C)cc1 | 122 | 
COc1cc(OC)c2ccc(=O)oc2c1C(CCN1CCCC(C)C1)c1ccc(N(C)C)cc1 (stereo unspecified) | -0.68 | 
Cc1cc(C(=O)NC2CC(C)(C)Cc3c2cnn3-c2ccc(F)cc2)no1 (stereo unspecified) | -1.32 | 
O=C(c1ccoc1)N1CCC2(CC1)Oc1ccc(F)cc1C(=O)C21CC(c2ccc(Cl)cc2)=NO1 (stereo unspecified) | 75.4 | 
CCN(CC)CCC(c1ccc(N(C)C)cc1)c1c(OC)cc(OC)c2ccc(=O)oc12 (stereo unspecified) | -1.95 | 
Cc1ccc(N2CCN(C(=O)C3CCCN(c4ncnc5c4nc4n5CCCCC4)C3)CC2)c(C)c1 (stereo unspecified) | -0.58 | 
Cc1cc(C)c2sc(N(CCCN(C)C)C(=O)c3ccc(Br)s3)nc2c1 | 68.6 | 
CCC(=O)N1CCN(c2ccc(Cl)cc2NC(=O)c2ccc3c(c2)OCCO3)CC1 |  | inactive
COc1ccc2sc(-c3ccccc3OC)c(-c3ccc(OCCN(C)C)cc3)c2c1 | 307 | 
O=C(NCCc1ccc(Cl)cc1)C1CCC(CNc2nc(=S)[nH]c3ccccc23)CC1 (stereo unspecified) | -0.35 | 

SMILES | efflux inhibition response [%] | outcome
O=C(NCCC1=CCCCC1)C1CCC(CNc2nc(=S)[nH]c3ccccc23)CC1 (stereo unspecified) | 35.4 | 
Cc1ccc2c(c1)[C@H]1[C@H](CO2)[C@H](c2ccccc2)[C@]2(C)C(=O)Nc3cc(F)c(F)cc3C(=O)N12 | -0.45 | 
O=C(C1CCCN(c2ncnc3c2nc2n3CCCCC2)C1)N1CCN(c2ccccc2F)CC1 (stereo unspecified) | -1.04 | 
O=C(C1CCCN(c2ncnc3c2nc2n3CCCCC2)C1)N1CCN(c2cccc(Cl)c2)CC1 (stereo unspecified) | -0.25 | 
O=C(Nc1ccccc1)C1=C[C@@H](c2ccc(C(F)(F)F)cc2)C[C@@H](OCCCCO)O1 | 0.5 | 
NC1=NC[C@H](Cc2ccc(O)cc2)N1CCCCC1CCCCC1 | -0.18 | 
COc1ccc(N2CCN(C(=O)C3CCCN(c4ncnc5c4nc4n5CCCCC4)C3)CC2)cc1 (stereo unspecified) | -1.48 | 
COc1ccc(C2CC(c3cccc(OC)c3)=NN2c2ccc(S(N)(=O)=O)cc2)cc1 (stereo unspecified) | -2.33 | 
COc1cccc(N2CCN(C(=O)C3CCCN(c4ncnc5c4nc4n5CCCCC4)C3)CC2)c1 (stereo unspecified) | -0.35 | 
Cc1ccc(C2CC(c3ccccc3)=NN2c2ccc(S(N)(=O)=O)cc2)cc1 (stereo unspecified) | -2.43 | 
C[C@@]12C(=O)Nc3ccc(Cl)cc3C(=O)N1[C@H]1c3cc(Cl)ccc3OC[C@@H]1[C@@H]2c1ccccc1 | -0.59 | 
COc1ccc(CCOC(=O)c2ccc(N)c([N+](=O)[O-])c2)cc1 | -0.87 | 
O=C(CSc1nnc(Cc2cccs2)n1Cc1ccco1)Nc1cccc(Cl)c1 | -1.55 | 
Cc1ccc2sc(N(CCCN(C)C)C(=O)c3ccc(Br)s3)nc2c1C | -2.13 | 
NS(=O)(=O)c1ccc(N2N=C(c3ccccc3)CC2c2ccccc2)cc1 (stereo unspecified) | -1.41 | 
